Source: PubChem BioAssay (Tox21)
Several values for one entry are separate records, joined by “and”; a condition that tells them apart may be missing. Equal values may be shown once. Records with an inconclusive call do not appear. Some structures have more than one record in an assay (separate samples or runs), and their calls can disagree. Activity calls are given as the source filed them. Calls follow the shape of the dose curve; as a rule, active = well fitted curve in the direction sought with a large enough effect in the repeat runs; inconclusive = weak or mixed curves; inactive = no such curve, though single readings can be large; an effect the other way counts as inactive or inconclusive.

Tests used:
[1] = qHTS RealTime-Glo MT Cell Viability Assay in HepG2 cells - 40 hour (AID 1224870); also: nearly all actives have a fitted effect of over 50% in size; also: potency is read from the fitted curve at half-maximal effect
How it was run: (§1)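 HepG2 cells mixed with RealTime-Glo MT reagents (NanoLuc plus cell-permeant prosubstrate) were seeded at 600 cells/well, incubated 5 h at 37 C/5% CO2, then pinned with compounds in DMSO; nonlytic luminescence tracked viability during 40 h treatment.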

[2] = A CellTox Green Cytotoxicity Assay to monitor cytotoxicity in HEK293 cells - 40 hour (AID 1224871); also: nearly all actives have a fitted effect of over 45% in size; also: potency is read from the fitted curve at half-maximal effect
How it was run: (§2)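 Homogeneous no-lysis format: HEK293 cell suspension mixed with CellTox Green reagent, seeded, incubated 5 h at 37 C/5% CO2, then dosed by pintool with compound in DMSO.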

[3] = qHTS RealTime-Glo MT Cell Viability Assay in HEK293 cells - 16 hour (AID 1224872); also: top concentration of the series differs between compounds; nearly all actives have a fitted effect of over 50% in size
How it was run: (§3)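 Viability tracked continuously by luminescence as live cells reduce a prosubstrate for NanoLuc; HEK293 cells preincubated 5 h, compound-treated at 37 C, and read at 0, 8, 16, 24, 32 and 40 h.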

[4] = qHTS RealTime-Glo MT Cell Viability Assay in HepG2 cells - 8 hour (AID 1224873); also: nearly all actives have a fitted effect of over 55% in size
How it was run: as §1

[5] = qHTS RealTime-Glo MT Cell Viability Assay in HEK293 cells - 40 hour (AID 1224874); conditions: RealTime-Glo luminescence; max response: stronger effect = lower value; also: nearly all actives have a fitted effect of over 50% in size; also: potency is read from the fitted curve at half-maximal effect
How it was run: (§4)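 Measured as luminescence from the same continuously cultured HEK293 wells at successive time points (0, 8, 16, 24, 32, 40 h) after compound addition. Reagent present from seeding; dosing at 5 h; incubation 37 C.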

[6] = A CellTox Green Cytotoxicity Assay to monitor cytotoxicity in HEK293 cells - 24 hour (AID 1224875); also: nearly all actives have a fitted effect of over 45% in size; also: potency is read from the fitted curve at half-maximal effect
How it was run: as §2

[7] = qHTS RealTime-Glo MT Cell Viability Assay in HepG2 cells - 32 hour (AID 1224877); also: nearly all actives have a fitted effect of over 55% in size; also: potency is read from the fitted curve at half-maximal effect
How it was run: (§5)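 Viability was tracked continuously by NanoLuc luminescence from prosubstrate reduced by living HepG2 cells, at successive time points over 40 h of compound exposure. Cells with reagent were preincubated 5 h at 37 °C before compound addition.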

[8] = A CellTox Green Cytotoxicity Assay to monitor cytotoxicity in HepG2 cells - 24 hour (AID 1224878); also: nearly all actives have a fitted effect of over 45% in size; also: potency is read from the fitted curve at half-maximal effect
How it was run: (§6)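 Fluorescent DNA-binding dye, 600 HepG2 cells/well, 5 h preincubation then compound in DMSO; same plates read at 0–40 h, 37 C.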

[9] = A CellTox Green Cytotoxicity Assay to monitor cytotoxicity in HepG2 cells - 40 hour (AID 1224879); also: nearly all actives have a fitted effect of over 40% in size; also: potency is read from the fitted curve at half-maximal effect
How it was run: as §6

[10] = qHTS RealTime-Glo MT Cell Viability Assay in HEK293 cells - 0 hour (AID 1224880); also: top concentration of the series differs between compounds; nearly all actives have a fitted effect of over 45% in size
How it was run: as §4

[11] = A CellTox Green Cytotoxicity Assay to monitor cytotoxicity in HEK293 cells - 32 hour (AID 1224881); also: nearly all actives have a fitted effect of over 40% in size; also: potency is read from the fitted curve at half-maximal effect
How it was run: as §2

[12] = A CellTox Green Cytotoxicity Assay to monitor cytotoxicity in HepG2 cells - 0 hour (AID 1224882); also: nearly all actives have a fitted effect of over 35% in size; also: potency is read from the fitted curve at half-maximal effect
How it was run: as §6

[13] = A CellTox Green Cytotoxicity Assay to monitor cytotoxicity in HepG2 cells - 32 hour (AID 1224883); also: nearly all actives have a fitted effect of over 50% in size; also: potency is read from the fitted curve at half-maximal effect
How it was run: as §6

[14] = A CellTox Green Cytotoxicity Assay to monitor cytotoxicity in HEK293 cells - 8 hour (AID 1224884); also: nearly all actives have a fitted effect of over 35% in size; also: potency is read from the fitted curve at half-maximal effect
How it was run: as §2

[15] = qHTS RealTime-Glo MT Cell Viability Assay in HepG2 cells - 16 hour (AID 1224885); also: nearly all actives have a fitted effect of over 50% in size
How it was run: as §5

[16] = qHTS RealTime-Glo MT Cell Viability Assay in HEK293 cells - 24 hour (AID 1224886); also: nearly all actives have a fitted effect of over 50% in size; also: potency is read from the fitted curve at half-maximal effect
How it was run: as §3

[17] = A CellTox Green Cytotoxicity Assay to monitor cytotoxicity in HEK293 cells - 16 hour (AID 1224888); also: nearly all actives have a fitted effect of over 35% in size; also: potency is read from the fitted curve at half-maximal effect
How it was run: as §2

[18] = qHTS RealTime-Glo MT Cell Viability Assay in HepG2 cells - 0 hour (AID 1224889); also: nearly all actives have a fitted effect of over 50% in size
How it was run: as §5

[19] = A CellTox Green Cytotoxicity Assay to monitor cytotoxicity in HepG2 cells - 16 hour (AID 1224876); also: nearly all actives have a fitted effect of over 45% in size; also: potency is read from the fitted curve at half-maximal effect
How it was run: as §6

[20] = qHTS RealTime-Glo MT Cell Viability Assay in HEK293 cells - 8 hour (AID 1224887)
How it was run: as §4
% is scaled to controls: 0 for no effect and ±100 for the full control effect.

CCCCOCCOCCOCCO
inactive: Potency [1] | Potency [2] | Potency [3] | Potency [4] | max response [5] 3.72% and 4.47% | Potency [6] | Potency [7] | Potency [8] | Potency [9] | Potency [10] | Potency [11] | Potency [12] | Potency [13] | Potency [14] | Potency [15] | Potency [16] | Potency [17] | Potency [18]

CCC(C)CO (centres undefined)
inactive: Potency [1] | Potency [2] | Potency [3] | Potency [4] | max response [5] 4.66% | Potency [6] | Potency [7] | Potency [10] | Potency [11] | Potency [14] | Potency [15] | Potency [20] | Potency [17] | Potency [18]
inactive and 38.9 µM (active): Potency [19]
inactive and 43.6 µM (active): Potency [9] | Potency [12] | Potency [13]
inactive and 24.5 µM (active): Potency [16]
active: Potency [5] 24.5 µM

O=C(c1ccccc1)c1ccc(O)cc1O
inactive: Potency [1] | Potency [2] | Potency [3] | Potency [4] | max response [5] -11.1% and -19.8% | Potency [6] | Potency [19] | Potency [7] | Potency [10] | Potency [11] | Potency [12] | Potency [14] | Potency [15] | Potency [16] | Potency [20] | Potency [17] | Potency [18]
inactive and 43.6 µM (active): Potency [9] | Potency [13]

CCCC(=O)O
inactive: Potency [1] | Potency [2] | Potency [3] | Potency [4] | max response [5] 23.6% and 12.6% | Potency [6] | Potency [19] | Potency [7] | Potency [8] | Potency [9] | Potency [10] | Potency [11] | Potency [12] | Potency [13] | Potency [14] | Potency [15] | Potency [16] | Potency [17] | Potency [18]

CN(C)c1nc(N(C)C)nc(N(C)C)n1
inactive: Potency [1] | Potency [2] | Potency [3] | Potency [4] | Potency [6] | Potency [19] | Potency [7] | Potency [8] | Potency [9] | Potency [10] | Potency [11] | Potency [12] | Potency [13] | Potency [14] | Potency [15] | Potency [16] | Potency [20] | Potency [17] | Potency [18]

C[Si](C)(C)O[Si](C)(C)C
inactive: Potency [1] | Potency [2] | Potency [3] | Potency [4] | max response [5] -0.246% and 0.761% | Potency [6] | Potency [7] | Potency [8] | Potency [9] | Potency [10] | Potency [11] | Potency [12] | Potency [13] | Potency [14] | Potency [15] | Potency [16] | Potency [20] | Potency [17] | Potency [18]

Cc1cc2nc3c(=O)[nH]c(=O)nc-3n(C[C@H](O)[C@H](O)[C@H](O)CO)c2cc1C
active: Potency [2] 43.2 µM and 40.5 µM and 10.4 µM | Potency [6] 48.5 µM and 40.5 µM and 11.7 µM | Potency [19] 43.2 µM and 40.5 µM and 11.7 µM | Potency [8] 43.2 µM and 40.5 µM and 11.7 µM | Potency [9] 43.2 µM and 40.5 µM and 11.7 µM | Potency [11] 48.5 µM and 45.5 µM and 11.7 µM | Potency [12] 43.2 µM and 40.5 µM and 11.7 µM | Potency [13] 43.2 µM and 40.5 µM and 11.7 µM | Potency [14] 43.2 µM and 40.5 µM and 11.7 µM | Potency [17] 43.2 µM and 40.5 µM and 11.7 µM
inactive: Potency [1] | Potency [3] | Potency [4] | max response [5] -7.07% and -0.427% and -0.0783% | Potency [7] | Potency [10] | Potency [15] | Potency [16] | Potency [18]

Nc1ncn([C@@H]2O[C@H](CO)[C@@H](O)[C@H]2O)c(=O)n1
inactive: Potency [1] | Potency [2] | Potency [3] | Potency [4] | Potency [6] | Potency [7] | Potency [8] | Potency [9] | Potency [10] | Potency [11] | Potency [12] | Potency [13] | Potency [14] | Potency [15] | Potency [16] | Potency [17] | Potency [18]

CCCCOCCOCCO
inactive: Potency [1] | Potency [2] | Potency [3] | Potency [4] | max response [5] 0.043% and 0.397% | Potency [6] | Potency [19] | Potency [7] | Potency [8] | Potency [9] | Potency [10] | Potency [11] | Potency [12] | Potency [13] | Potency [14] | Potency [15] | Potency [16] | Potency [20] | Potency [17] | Potency [18]

CN(C)CCC=C1c2ccccc2CCc2ccccc21
active: Potency [8] 38.9 µM and 23.9 µM | Potency [9] 55 µM and 43.6 µM and 26.8 µM | Potency [13] 55 µM and 43.6 µM and 26.8 µM
inactive and 49 µM (active): Potency [7]
inactive: Potency [2] | Potency [3] | Potency [4] | Potency [6] | Potency [11] | Potency [12] | Potency [14] | Potency [15] | Potency [16] | Potency [20] | Potency [17]
inactive and 54.9 µM (active): Potency [1]

COc1cc([C@@H]2c3cc4c(cc3[C@H](O)[C@H]3COC(=O)[C@H]23)OCO4)cc(OC)c1OC
active: Potency [5] 0.0489 µM
inactive: Potency [1] | Potency [2] | Potency [3] | Potency [4] | Potency [6] | Potency [7] | Potency [9] | Potency [10] | Potency [11] | Potency [12] | Potency [13] | Potency [14] | Potency [15] | Potency [20] | Potency [17] | Potency [18]

O=CCCCC=O
42.1 µM (active) and inactive: Potency [16]
active: Potency [5] 42.1 µM
inactive: Potency [1] | Potency [2] | Potency [3] | Potency [4] | max response [5] 3.08% | Potency [6] | Potency [7] | Potency [10] | Potency [11] | Potency [12] | Potency [14] | Potency [15] | Potency [17] | Potency [18]
